# LYPLA1 inh = LYPLA1 inhibitors, primary screen, counter-screen for PME1 inhibitor project, biochemical, fluorescence polarization, FP-Rh probe ABPP. inhibition, % at 5.9 µM. recombinant LYPLA1. 320,000 tested, 0.16% active. Acyl-protein thioesterase 1 (Homo sapiens), O75608;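 active means inhibition above the mean of all tested compounds plus 3 SD, set per campaign, cut at about 14% in these data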;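 further: inhibitors block serine hydrolase probe labeling of LYPLA1 so polarization falls; 0% = enzyme with DMSO and 100% = wells lacking LYPLA1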
# Target sequence (O75608 whole entry, looked up): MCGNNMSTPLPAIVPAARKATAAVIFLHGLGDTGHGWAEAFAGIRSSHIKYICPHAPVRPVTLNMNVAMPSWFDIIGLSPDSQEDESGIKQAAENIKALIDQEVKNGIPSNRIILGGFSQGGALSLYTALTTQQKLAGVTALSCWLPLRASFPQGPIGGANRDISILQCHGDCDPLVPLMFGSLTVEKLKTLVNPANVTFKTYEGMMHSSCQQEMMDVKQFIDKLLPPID
# GSTO1 counter = inhibitors of recombinant GSTO1, primary screen, counter-screen for RBBP9 inhibitor project, biochemical, fluorescence polarization; activity-based probe fluorescence polarization; inhibition, % at 5.96 µM; 300,000 tested, 1.1% active; AID 1974, 2009;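 active means inhibition above the campaign mean inhibition plus 3 SD, cut at about 35% in these data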;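 further: 0% = GSTO1-1 with DMSO and 100% = wells lacking GSTO1-1 enzyme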
# LYPLA2 counter = LYPLA2 inhibitors, primary screen, counter-screen for PME1 inhibitor project, biochemical, fluorescence polarization, FP-Rh probe ABPP; Acyl-protein thioesterase 2 (Homo sapiens), O95372; recombinant LYPLA2; inhibition, % at 5.9 µM; 320,000 tested, 0.38% active; AID 2177, 2009;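 active means inhibition above the screen-wide mean plus 3 SD, limit set per campaign, cut at about 26% in these data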;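 further: 0% = LYPLA2 with DMSO and 100% = wells lacking LYPLA2 enzyme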
# Target sequence (O95372 whole entry, looked up): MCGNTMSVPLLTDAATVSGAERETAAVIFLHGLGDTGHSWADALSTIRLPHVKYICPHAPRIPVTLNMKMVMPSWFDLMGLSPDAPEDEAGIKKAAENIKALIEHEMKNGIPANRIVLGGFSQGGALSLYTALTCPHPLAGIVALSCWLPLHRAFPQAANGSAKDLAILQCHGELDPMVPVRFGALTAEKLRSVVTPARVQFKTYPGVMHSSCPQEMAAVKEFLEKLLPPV
# PAD4 FP inh = human PAD4 inhibitors, primary screen, biochemical, fluorescence polarization, 1536-well format. Protein-arginine deiminase type-4 (Homo sapiens), Q9UM07. recombinant PAD4, RCA probe fluorescence polarization. inhibition, % at 6.36 µM. 330,000 tested, 0.41% active. AID 485272, 2010;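 active means percent inhibition above a cutoff equal to the mean of all tested compounds plus 3 SD, cut at about 15% in these data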;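 further: 0% = PAD4 with RCA probe and DMSO and 100% = probe without PAD4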
# PME-1 primary = PME-1 inhibitors via competitive probe labeling, primary screen, biochemical, fluorescence polarization, FP-Rh probe, HTS | recombinant PME-1 | inhibition, % at 5.9 µM | 320,000 tested, 0.53% active;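 active means inhibition above the campaign mean of all compounds plus 3 SD, cut at about 26% in these data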;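 further: competitive labeling of PME-1 active site by serine hydrolase directed probe; 0% = PME-1 with DMSO and 100% = wells lacking PME-1 enzyme; inhibitors block probe labeling so polarization falls and inhibition rises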
# Fam108B inh = mouse Fam108B serine hydrolase inhibitors, primary screen, counter-screen for RBBP9 inhibitor project, biochemical, fluorescence polarization; AID 1947, 2009; inhibition, % at 9.51 µM; recombinant Fam108B, FP-Rh probe fluorescence polarization; 300,000 tested, 0.33% active;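 active means inhibition above the screen mean inhibition plus 3 SD, computed separately per campaign, cut at about 18% in these data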;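 further: inhibitors lower polarization as less probe binds the enzyme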
# GSTO1 inh conf = GSTO1 inhibitor hit confirmation, counter-screen for RBBP9 inhibitor project, biochemical, fluorescence polarization, triplicate; 2,400 tested, 54% active; inhibition, % at 5.96 µM; AID 2176, 2009; recombinant GSTO1, probe fluorescence polarization; shares compounds with GSTO1 counter;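 active means inhibition above the primary screen's cutoff, its mean inhibition plus 3 SD, cut at about 35% in these data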;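 further: loss of polarization as inhibitors block binding of rhodamine sulfonate ester activity probe; 0% = GSTO1 with DMSO and 100% = wells lacking GSTO1 enzyme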
# Numbers without * were called inactive; x = no result shown. A selection: hits, their analogues and other compounds. The true share with any hit is near 1.7%.
SMILES,LYPLA1 inh,GSTO1 counter,LYPLA2 counter,PAD4 FP inh,PME-1 primary,Fam108B inh,GSTO1 inh conf
O=[N+]([O-])c1ccc(Cl)c(/C=N/n2c(-c3ccncc3)n[nH]c2=S)c1,0,50*,3,0,-1,9,10
Nc1nc2c(s1)CCc1c-2cnn1-c1ccccc1,-6,72*,-11,40*,12,14,71*
COc1ccc2nc3cccc(OC)c3nc2c1,0,57*,4,-1,-3,8,87*
CC1(OC(=O)CCc2ccccc2)C(=O)C=C2C=C(c3ccc(C#N)cc3)N(C3CCCCC3)C=C2C1=O (centres undefined),0,45*,5,-5,0,4,12
Cc1cc(C(=O)OCC(=O)NC(C)C)c2ccccc2n1,-1,4,3,2,4,10,x
COc1ccc(S(=O)(=O)N2CCCCC2)cc1NC(=O)Cc1sc(C)nc1-c1ccc(F)cc1,-2,-10,-7,-4,11,-11,x
Cc1ccc(S(=O)(=O)Nc2ccc(O)c(Sc3ncn[nH]3)c2)cc1,1,14,-7,-5,3,-3,x
Cc1ccc2nc(N3CCC(C(=O)O)CC3)nc(-c3ccccc3)c2c1,-4,54*,4,-3,-6,1,58*
CS(=O)(=O)c1ccc2nc(N)sc2c1,1,1,2,-2,-2,0,x
Cc1c(Cl)cccc1N=Cc1ccc([N+](=O)[O-])s1,-1,39*,6,-11,1,8,16
O=C(NN1C(=O)c2ccccc2NC1c1ccc([N+](=O)[O-])o1)c1ccccc1 (centres undefined),2,44*,1,-5,7,-4,6
COc1ccc(OC)c(S(=O)(=O)Nc2ccc(O)c3ccccc23)c1,1,60*,7,-2,6,-5,8
Cc1nc(N/N=C/c2ccc(O)cc2O)cc(N2CCOCC2)n1,9,7,4,0,4,3,x
O=C(Nc1ccc([N+](=O)[O-])cc1Br)c1cc2ccccc2nc1Cl,3,-1,1,-1,6,-9,x
CCC(Sc1nc(-c2ccccc2)c(C#N)c(=O)[nH]1)C(=O)Nc1nnc(C)s1 (centres undefined),0,61*,0,1,-7,-4,63*
C[n+]1cccc2c(Br)ccc([O-])c21,1,41*,4,6,-1,2,14
Cc1ccnc(SCC(=O)O)n1,1,7,2,1,-4,-2,x
Fc1cccc(Nc2nc3ccccc3n3nnnc23)c1,-8,1,-2,-5,7,-9,x
Cc1nn(-c2ccccc2)c2sc(C(=O)O)cc12,4,-3,0,-2,0,-3,x
O=C(O)c1cccc(N/N=C(\N=Nc2ccccc2)c2ccccc2)c1,3,21,10,1,10,8,x
COc1ccc(NC(=O)NCCC2=CCCCC2)cc1,0,64*,3,0,2,1,10
CC(C)c1ccc(NC(=O)COC(=O)C2CCCCC2)cc1,2,x,3,1,-4,x,x
Cc1cc(C)cc(NC(=O)c2sc3nc(C)cc(C)c3c2N)c1,0,1,3,-1,6,0,x
CCN(CC)c1ccc(C=Nc2ccc(N(C)C)cc2)c(O)c1,-3,66*,-11,12,-6,-5,-4
C/C(=N\NC(=O)c1cc(O)ccc1O)c1cccc(NC(=O)c2ccc(Cl)cc2)c1,-6,85*,-4,-6,9,11,19
SMILES,LYPLA1 inh,GSTO1 counter,LYPLA2 counter,PAD4 FP inh,PME-1 primary,Fam108B inh,GSTO1 inh conf
COc1cccc2c(=O)c3cccc(N)c3[nH]c12,-7,67*,-8,-6,13,12,14
O=C(NCc1ccc2[nH]c3c(c2c1)CCCC3)N1CCOCC1,4,49*,1,-17,2,2,59*
Cc1cccc(N2CCN(C(=O)[C@H](C)N3C(=O)C4CC=CCC4C3=O)CC2)c1C (some centres undefined),x,x,x,-3,x,x,x
O=C(O)CCN1C(=O)C2C3CC(C2C1=O)C1C(c2ccccc2)c2sc(=O)n(-c4ccccc4)c2SC31 (centres undefined),1,-6,-4,1,2,1,x
Cc1cc(/C=C2\SC(=S)NC2=O)c(C)n1-c1cccc(O)c1,-12,53*,-5,-29,-17,4,51*
COc1cccc(N=Nc2c(=O)[nH]n3c(C)cc(C)nc23)c1,-1,38*,3,-9,-2,13,3
COc1cccc2c(N/N=C/c3ccccc3)cc(C)nc12,-2,2,-2,-3,-1,0,x
CC(C)c1ccc(NS(=O)(=O)c2ccc3c(c2)oc(=O)n3C)cc1,-4,65*,-9,-1,5,0,65*
COC(=O)c1ccc(CNC(=O)Cn2cnc(C(=O)Nc3ccc(C)c(C)c3)n2)cc1,x,x,x,-1,x,x,x
Cc1ccc(O)c(N=CC2=C(O)c3ccccc3C2=O)c1,0,68*,-4,4,34*,16,26
O=c1[nH]c(C2CCN(S(=O)(=O)c3ccccc3C(F)(F)F)CC2)nc2c1nnn2Cc1cccc(F)c1,-8,47*,-19,-1,19,-3,50*
COc1ccc(NC(=O)Nc2ccc3c(c2)C(=O)N([C@@H](C)CO)C[C@@H](C)[C@@H](CN(C)S(=O)(=O)c2cccs2)O3)cc1,x,x,x,1,x,x,x
O=c1[nH]cc([N+](=O)[O-])cc1Br,0,1,3,0,-3,-4,x
CCc1c(C(=O)N2CCN(c3ccccc3F)CC2)[nH]c(C)c1C(C)=O,-16,-5,6,0,2,4,x
COc1ccc(OC)c(NC(=O)Nc2nnc(N3CCCCC3C)s2)c1 (centres undefined),-4,8,-6,-5,15,4,x
CC1=C(C)/C(=N/OC(=O)c2cccc([N+](=O)[O-])c2)C=CC1=O,-6,47*,-2,-2,-30,-2,0
O=[N+]([O-])c1ccc(OCCOCCOc2ccc([N+](=O)[O-])cc2)cc1,-3,4,-2,-1,-1,-1,x
NC(=S)N/N=C/c1coc2ccc(O)cc2c1=O,2,67*,2,3,8,0,12
